# PubChem BioAssay AID720504 (National Center for Advancing Translational Sciences (NCATS), 2013)
# About 10,000 (2.8%) of roughly 360,000 compounds were called active. Roughly 4% stayed inconclusive and do not appear here. The full list was thinned out, with actives kept by preference. Values without a mark were called inactive. Calls follow the shape of the dose curve; as a rule, active = well fitted inhibition curve with a large enough effect; inconclusive = small, poorly fitted or top-dose-only effect; inactive = flat fitted curve, though single readings scatter.
# Target: Serine/threonine-protein kinase PLK1 (Homo sapiens) (UniProt P53350)
# Sequence (P53350 whole entry, looked up, the tested form may be a part): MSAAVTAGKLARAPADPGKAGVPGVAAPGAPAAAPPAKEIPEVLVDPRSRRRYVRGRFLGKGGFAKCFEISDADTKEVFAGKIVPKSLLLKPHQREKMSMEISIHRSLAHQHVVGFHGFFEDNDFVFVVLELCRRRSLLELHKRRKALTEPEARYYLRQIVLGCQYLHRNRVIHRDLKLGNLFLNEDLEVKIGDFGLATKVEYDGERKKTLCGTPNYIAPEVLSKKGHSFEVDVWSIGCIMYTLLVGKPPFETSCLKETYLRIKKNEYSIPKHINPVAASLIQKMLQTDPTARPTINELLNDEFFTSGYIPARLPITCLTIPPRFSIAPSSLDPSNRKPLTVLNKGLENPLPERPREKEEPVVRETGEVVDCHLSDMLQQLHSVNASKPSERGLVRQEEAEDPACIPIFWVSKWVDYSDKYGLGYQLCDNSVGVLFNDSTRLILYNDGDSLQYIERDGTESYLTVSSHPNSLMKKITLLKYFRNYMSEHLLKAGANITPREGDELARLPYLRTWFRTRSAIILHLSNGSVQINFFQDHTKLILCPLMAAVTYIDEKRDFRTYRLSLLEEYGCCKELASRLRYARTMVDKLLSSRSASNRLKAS
# Assay: qHTS for Inhibitors of PLK1-PDB (polo-like kinase 1 - polo-box domain): Primary Screen; also: nearly all actives have a fitted effect of over 65% in size; as to max response, negative = inhibition: series mostly up to about 57 µM
# Conditions: Plk1 PBD binding of FITC phosphopeptide, fluorescence polarization
# % is scaled to controls: 0 for no effect and ±100 for the full control effect; potency is read from the fitted curve at half-maximal effect.
Structure (SMILES),"max response, negative = inhibition [%]",Potency
O=S(=O)(c1ccc(-c2ccccc2)cc1)N1CCCC1,-5.48,–
Cc1ccc(S/C(=N\S(=O)(=O)c2ccc(Cl)cc2)c2ccccc2)cc1,–,2.67 µM (active)
O=C(COC(=O)/C=C/c1cn(-c2ccccc2)nc1-c1cccnc1)Nc1ccc(Cl)cc1Cl,13.1,–
COc1cccc(NC(=O)CCNS(=O)(=O)c2ccc3c(c2)oc(=O)n3C)c1,-5.8,–
CCOc1ccc(N2C(=O)CSC2=NC#N)cc1,-14.5,–
COc1ccc(-c2ccc(CN3C(CC(C)C)C(=O)N(Cc4cn(CC5CCCCC5)nn4)CCS3(=O)=O)cc2)cc1 (stereo not drawn),-10.4,–
CN=C1SC(CC(=O)Nc2ccc(C(=O)O)cc2)C(=O)N1C (stereo not drawn),-12.2,–
COc1ccc(S(=O)(=O)NC(=O)C2(C)CCN2C(=O)c2ccccc2CCc2ccccc2)cc1 (stereo not drawn),-9.6,–
Cc1cc(C)nc(S/C=C/C(=O)c2ccccc2)n1,–,2.99 µM (active)
Cc1c(NC(=O)CSc2nnnn2-c2ccc(C(=O)O)cc2)c(=O)n(-c2ccccc2)n1C,-21.9,–
Cc1nccn1-c1ccc(NC(=O)[C@H]2O[C@@H](n3cnc4c(N)ncnc43)[C@H](O)[C@@H]2O)cc1,-3.34,–
Cc1ccc(-n2c(N)c(C(=O)N3CCOCC3)sc2=S)c(C)c1,–,18.9 µM (active)
CC(C)[C@H](NC(=O)c1ccccc1F)C(=O)Nc1cccc(S(=O)(=O)N2CCOCC2)c1,2.03,–
Cc1c(NC(=O)CSc2nnc(-c3cccnc3)n2N)c(=O)n(-c2ccccc2)n1C,-7.37,–
CN(C)CCOc1cccc(Br)c1,-4.17,–
O=C(NCc1ccccc1)C1CNCC(C(=O)NCc2ccccc2)C1 (stereo not drawn),1.25,–
Cc1ccc(Cl)c(OCC(=O)NN2CCN(C)CC2)c1,–,23.8 µM (active)
Cc1ccc(NC(=O)C2CCCN2C(=O)OCc2ccccc2)cc1C (stereo not drawn),2.68,–
C=CCC(NC(=O)Cc1ccccc1)C(=O)NCCC (stereo not drawn),-11.6,–
S=c1[nH]nc(-c2cccs2)n1/N=C/c1cn(-c2ccccc2)nc1-c1ccc(Cl)cc1,-14.4,–
Cc1ccc(C(=O)Nc2nc(N)n(-c3ccccc3)n2)cc1,-8.25,–
Cc1ccc(S(=O)(=O)N2CCN(C(=O)N3CCOCC3)CC2)c(C)c1,3.35,–
CCn1c(SC)nc(O)c(C(c2ccc(OC)c(O)c2)c2c(O)nc(SC)n(CC)c2=O)c1=O,–,16.8 µM (active)
